Growth data for 16 compounds are collected here from PubChem BioAssay (NCI).

Among the test systems are T-47D breast; BT-549 breast; MDA-MB-435 melanoma; SW-620 colon; MCF7 breast; HCT-116 colon; HCC-2998 colon; KM12 colon.
Common to all, as to experiment: NCI-60 one-dose screen, 48 h (100 = growth as untreated, 0 = no growth, -100 = all killed)
Common to all, as to conditions: 10 µM unless noted

The structures appear in SMILES notation. This is part of a sample that, as a whole, favours compounds with a hit. Of some 83,000 tested, about 20% had one in any assay.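 Note: values are percent growth. 100 is the growth of untreated cells, values between 100 and 0 indicate rising inhibition; between -100 and 0 indicates cell death.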 Unmarked numbers belong to inactive results. Active and inactive are the calls of the source. How the source made its calls: active means growth percent below 10; inactive means the rest.

For the compound `COC(=O)[C@@]1(C)CC[C@]2(C)CC[C@]3(C)C4=CC=C5C(=CC(=O)C(O)=C5C)[C@]4(C)[C@@H](O)C[C@@]3(C)[C@@H]2C1`, the growth in the assay with T-47D breast is -13.7% (active); in the assay on BT-549 breast, 35.5%; with MDA-MB-435 melanoma, 15.9%; in the assay on SW-620 colon it was -10.4% (active); in the assay with MCF7 breast, 17.6%; in the assay on HCT-116 colon, 0.149% (active). Also, the growth was 37.7% with HCC-2998 colon and 77.6% in the assay with KM12 colon.
In the case of `Cc1sc2nc(NCCN)[nH]c(=O)c2c1C`, the growth in the assay with T-47D breast is 95%; in the assay with BT-549 breast, 94.3%; in the assay with MDA-MB-435 melanoma, 84.9%; with SW-620 colon, 95.5%; in the assay with MCF7 breast, 89.6%; with HCT-116 colon it was 97.8%. In addition, the growth is 101% in the assay on HCC-2998 colon and 84.3% in the assay with KM12 colon.
In the case of `CCN(CC)CCOc1ccc2ccc(=O)oc2c1`, the growth in the assay on T-47D breast is 97.5%; with BT-549 breast, 102%; with MDA-MB-435 melanoma it was 112%; in the assay with SW-620 colon, 101%; in the assay with MCF7 breast it was 97.6%; in the assay on HCT-116 colon, 100%. In addition, the growth in the assay with HCC-2998 colon was 90.5%; in the assay on KM12 colon, 103%.
For the compound `COCCn1cc(-c2csc(-c3c[nH]c4ccc(F)cc34)n2)c2cccnc21`, the growth with T-47D breast was 2.36% (active); in the assay with BT-549 breast, 7.07% (active); in the assay on MDA-MB-435 melanoma, 5.02% (active); in the assay on SW-620 colon it was 18.8%; in the assay with MCF7 breast, 11.8%; in the assay on HCT-116 colon, 22.2%. For the same compound, the growth with HCC-2998 colon was 27.6%; in the assay with KM12 colon it was 8.29% (active).
Turning to `C=CC(=O)Nc1cccc(Oc2nccc(Nc3nnc(-c4ccc(Br)cc4)s3)n2)c1`, the growth is 82.1% with T-47D breast; 109% in the assay on BT-549 breast; 94.3% in the assay with MDA-MB-435 melanoma; 96% in the assay with SW-620 colon; 70.8% in the assay with MCF7 breast; 98.9% with HCT-116 colon. In addition, the results for the growth with HCC-2998 colon and in the assay on KM12 colon were 114% and 100%, respectively.
For `CCCCCCCCn1ccc2cc(NC(=O)CN=[N+]=[N-])ccc21`, the growth is 94% with T-47D breast; 86.5% in the assay on BT-549 breast; 108% in the assay on MDA-MB-435 melanoma; 101% in the assay with SW-620 colon; 91.1% with MCF7 breast; 97.5% in the assay with HCT-116 colon. The growth with HCC-2998 colon was 117%; with KM12 colon, 99.4%.
With `O=C1CCC(C(=O)N/N=C/c2cc(F)ccc2F)N1` (stereo not drawn), the growth with T-47D breast was 97.2%; in the assay with BT-549 breast it was 103%; with MDA-MB-435 melanoma, 100%; in the assay on SW-620 colon, 106%; in the assay with MCF7 breast, 93.4%; in the assay on HCT-116 colon, 103%. In addition, the growth was 107% with HCC-2998 colon and 104% with KM12 colon.
Consider `Nc1cc(Br)cc2c1[nH]c(=O)c1ccccc12`, for which the growth in the assay on T-47D breast was 79.6%; with BT-549 breast, 86.9%; in the assay on MDA-MB-435 melanoma, 113%; with SW-620 colon, 94.7%; with MCF7 breast it was 53.2%; in the assay on HCT-116 colon, 96.8%. In addition, the growth in the assay on HCC-2998 colon and with KM12 colon was 104% in each case.
Regarding `COc1cc2c(cc1-c1c(C)noc1C)ncc1nc(CN3CCOCC3)n([C@H](C)COC(F)F)c12`, the growth was 13% with T-47D breast; 55.5% with BT-549 breast; 35.8% in the assay on MDA-MB-435 melanoma; 62.9% in the assay on SW-620 colon; 13.2% in the assay with MCF7 breast; 41.3% in the assay with HCT-116 colon. The growth in the assay with HCC-2998 colon is 32%; in the assay on KM12 colon, 34.9%.
As to `O=C(OCc1ccc2c(Cl)cc(Cl)c(O)c2n1)N1CCN(C(=O)c2cc3ccccc3[nH]2)CC1`, the growth in the assay with T-47D breast is 23.5%; in the assay on BT-549 breast it was 50.6%; with MDA-MB-435 melanoma, 39.1%; with SW-620 colon, 25.8%; in the assay with MCF7 breast, 25.3%; with HCT-116 colon, 20.3%. Further, the growth in the assay with HCC-2998 colon was 55%; in the assay on KM12 colon it was 20.7%.
As for `NS(=O)(=O)c1ccc(C(=O)N=Nc2c(O)[nH]c3ccc(Cl)cc23)cc1`, the growth with T-47D breast is 97.2%; with BT-549 breast, 98.8%; in the assay on MDA-MB-435 melanoma it was 105%; in the assay with SW-620 colon, 100%; in the assay on MCF7 breast, 89.2%; in the assay on HCT-116 colon, 99.4%. The growth in the assay on HCC-2998 colon is 114%; in the assay on KM12 colon, 102%.
As to `COc1cc(/C=C/c2cn[nH]c2-c2ccc(C)cc2)cc(OC)c1OC`, the growth is 22.2% in the assay on T-47D breast; 32.9% in the assay on BT-549 breast; -16.2% (active) in the assay with MDA-MB-435 melanoma; 19.7% in the assay with SW-620 colon; 13.1% in the assay with MCF7 breast; 11.7% in the assay on HCT-116 colon. Also, the results for the growth with HCC-2998 colon and in the assay with KM12 colon were 78.8% and 29.9%, respectively.
As for `N#Cc1c(-c2ccccc2)cc(-c2ccccc2)n(CCCCC(=O)NO)c1=O`, the growth in the assay on T-47D breast was 9.65% (active); in the assay with BT-549 breast, 52.8%; in the assay on MDA-MB-435 melanoma it was -13.7% (active); with SW-620 colon it was 11.5%; in the assay with MCF7 breast it was 20.5%; in the assay on HCT-116 colon, 5.09% (active). Moreover, the growth is 29.3% in the assay with HCC-2998 colon and 22.9% in the assay with KM12 colon.
For the compound `Cc1ccc(NC(=O)c2sc3nc(C)c(C(O)c4ccccc4)cc3c2N)cc1` (stereo not drawn), the growth was 42.3% in the assay with T-47D breast; 61.6% in the assay on BT-549 breast; -13.1% (active) with MDA-MB-435 melanoma; 23.1% in the assay with SW-620 colon; 19.2% with MCF7 breast; 13.7% in the assay on HCT-116 colon. Moreover, the growth was 12.1% with HCC-2998 colon and 16.8% with KM12 colon.
As to `C=C(c1ccc(C(=O)O)c(F)c1)c1cc2c(cc1C)C(C)(C)CCC2(C)C`, the growth with T-47D breast is 78.5%; in the assay with BT-549 breast, 91.7%; in the assay with MDA-MB-435 melanoma it was 89.3%; with SW-620 colon, 97.6%; in the assay with MCF7 breast, 62.1%; with HCT-116 colon it was 79.5%. The results for the growth with HCC-2998 colon and in the assay on KM12 colon were 89.9% and 69.2%, respectively.
Consider `O=C(NCc1ccc(Cn2c(=O)sn(-c3ccccc3)c2=O)cc1)OCc1ccc2cccc(O)c2n1`, for which the growth was -41.7% (active) with T-47D breast; -85% (active) with BT-549 breast; -89.9% (active) in the assay on MDA-MB-435 melanoma; -62.2% (active) in the assay with SW-620 colon; -43.2% (active) in the assay on MCF7 breast; -87% (active) with HCT-116 colon. Besides, the growth was -71.6% (active) with HCC-2998 colon and -15.1% (active) with KM12 colon.
